This is part of a sample that, as a whole, favours compounds with a hit. Of some 83,000 tested, about 20% had one in any assay.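 The test compound was applied at a single concentration to cells in 96-well plates for 48 hours, and percent growth was recorded.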 A number with no mark means an inactive call. Active and inactive are the calls of the source. Rule for the calls: active = growth percent below 10; inactive = the rest.
Key:
Assay in all cases: NCI-60 one-dose screen, 48 h (100 = growth as untreated, 0 = no growth, -100 = all killed)
Settings in all cases: 10 µM unless noted
T-47D breast = tested on: T-47D breast
BT-549 breast = tested on: BT-549 breast
MDA-MB-435 melanoma = tested on: MDA-MB-435 melanoma
SW-620 colon = tested on: SW-620 colon
MCF7 breast = tested on: MCF7 breast
HCT-116 colon = tested on: HCT-116 colon
HCC-2998 colon = tested on: HCC-2998 colon
KM12 colon = tested on: KM12 colon

Row | SMILES | growth (T-47D breast) | growth (BT-549 breast) | growth (MDA-MB-435 melanoma) | growth (SW-620 colon) | growth (MCF7 breast) | growth (HCT-116 colon) | growth (HCC-2998 colon) | growth (KM12 colon)
1 | COc1cccc(Nc2nccc(Nc3ccc4[nH]ncc4c3)n2)c1 | -51.9% (active) | -15.9% (active) | -78.4% (active) | -69.3% (active) | -50.6% (active) | -87% (active) | -7.35% (active) | -44.3% (active)
2 | COc1ccc(-c2nc3ccc4[nH]ncc4c3c3c2CCCC3)cc1B(O)O | 46.9% | 41.4% | 32.4% | 33.4% | 60.1% | 27% | 69.8% | 42.7%
3 | CN1CCN(CC(=O)Nc2nc(-c3cccc(NS(=O)(=O)c4cccc5c(N(C)C)cccc45)c3)cs2)CC1 | 64.3% | 97.1% | 68.4% | 62.6% | 49.9% | 88.4% | 53.6% | 71.4%
4 | O=c1c2cc(F)ccc2sc2c(NCCCN3CCCC3)nc3ccccc3c12 | 64.6% | 70.6% | 20.6% | 20.4% | -24.8% (active) | 24.2% | 22.1% | 27.7%
5 | Cc1cc(NCc2cc(Nc3ccnc4cc(Cl)ccc34)ccc2F)nc(Cl)n1 | 28% | 54.6% | 37% | 57% | 30% | 30.5% | 63.2% | 64.7%
6 | Cc1cc[c-]cc1.Fc1c[c-]c(-c2ccccn2)c(F)c1.[Pt+2].c1ccc(P(C[PH+](c2ccccc2)c2ccccc2)c2ccccc2)cc1 | 8.85% (active) | 20.6% | 8.28% (active) | 14.6% | 6.01% (active) | 9.8% (active) | 33.1% | 18%
7 | C[C@@H]1N=C(c2ccc3ccccc3n2)Nc2nc3ccccn3c2C1=O | 90.2% | 88.8% | 104% | 99% | 76.7% | 95.5% | 101% | 95.3%
8 | O=c1cc(C2NNC(=S)N2)c2ccc3ccccc3c2o1 (stereo not given) | 73.1% | 94% | 102% | 92.2% | 86.9% | 95.4% | 113% | 100%
9 | Cc1ccc(/C=C/c2c(C(=O)/C=C/c3ccc(C(F)(F)F)cc3)c(C)nc3ccccc23)cc1 | -13.1% (active) | -30.6% (active) | -87.9% (active) | -43.2% (active) | -14.4% (active) | -56.8% (active) | -74.3% (active) | -70% (active)
10 | O=C(CSc1nnc(-c2ccc(NC(=O)c3cccnc3)cc2)o1)Nc1cccc(Br)c1 | 56.5% | 109% | 94.3% | 96.8% | 90.3% | 58.7% | 106% | 105%
11 | N#CCN1C(=O)C2C3=C(CCCC3)SC2N=C1CN1CCCC1 (stereo not given) | 97.2% | 114% | 105% | 95.3% | 109% | 94.2% | 96.9% | 109%
12 | COc1nc(N(C)O)nc(N(C)O)n1 | 30.3% | 12.4% | 49.8% | 34.6% | 15% | 7.23% (active) | 9.13% (active) | 24.5%
13 | CCOC(=O)c1c(/C=C/C(=O)O)nc2ccccc2c1/C=C/c1ccccc1 | 36.4% | 19.1% | 21.6% | 30.1% | 30.2% | 22.4% | 35.1% | 19.7%
14 | C[n+]1cc2cc(C(N)=O)[nH]c3c(=N)c(Cl)c(N)c1c23 | 48.3% | 78.9% | 85.7% | 30.8% | 35.8% | 6.54% (active) | 65.5% | 74.5%
15 | O=C(Nc1cccc(C(F)(F)F)c1)Nc1cccc(C(F)(F)F)c1 | -4.96% (active) | 0.669% (active) | 9.11% (active) | 15.2% | 5.26% (active) | -10.8% (active) | 11.8% | 4.98% (active)
16 | COc1ccc2[nH]c(O)c(/C=c3/cc4c(c(-c5ccc(F)c(OC)c5)n3)=Nc3ccccc3-4)c2c1 | 89.6% | 84.1% | 6.77% (active) | -23.2% (active) | 1.29% (active) | -91% (active) | -0.339% (active) | 13.1%
17 | Cc1ccc(-c2cc(-c3cccnc3)[nH]c(=O)c2C#N)cc1 | 95.6% | 111% | 103% | 102% | 94.7% | 115% | 102% | 101%
18 | CC(C)(C)C(CCc1ccc(Cl)cc1)N1CCN(C2CCCCC2)CC1 (stereo not given) | 23.2% | 50% | 39.2% | 35% | 31.6% | 17.5% | 27% | 36.8%
19 | O=c1ssc(Cl)c1-c1ccccc1 | 95.7% | 114% | 98.4% | 95.2% | 89.3% | 93.5% | 104% | 113%
20 | COc1cccc(-c2nc3sccn3c2/C=C/C(=O)c2ccc(C(F)(F)F)cc2)c1 | 64.1% | 87.3% | 73.3% | 66.3% | 65% | 48.4% | 102% | 73.1%
21 | COc1ccc(C2=NN(C(=O)c3cc(OC)c(OC)c(OC)c3)C(c3ccc(Cl)cc3)C2)cc1OC (stereo not given) | 24.6% | 49.9% | -43.3% (active) | 30.1% | 18.7% | 10.6% | -62.4% (active) | 15.9%
22 | O=C(/C=C/c1ccc(Cl)nc1)c1ccc(Cl)cc1Cl | 91.6% | 110% | 89.9% | -33.2% (active) | 17.1% | 36.7% | 114% | 76.5%
23 | O=C(Nc1ccc(-n2cc(-c3ccncc3)c(-c3ccc(Cl)c(O)c3)n2)cc1)N1CCOCC1 | 83.9% | 100% | 104% | 113% | 101% | 94.8% | 109% | 100%
24 | CN1CCN(CCCOc2ccc3nc(Nc4ccc(F)c(F)c4)ccc3c2)CC1 | 14.6% | 79.9% | -72.3% (active) | -32.2% (active) | 11.8% | 5.76% (active) | -24.6% (active) | 11.8%
25 | Cc1cc(Cl)ccc1Nc1nc(C(F)(F)F)ccc1C(=O)N/N=C/c1ccc(N(C)C)cc1 | 37% | 34.9% | 43.7% | 15.9% | 10.1% | 19.4% | -37.3% (active) | 26.9%
26 | COc1ccc2c(c1)C(=O)/C(=C/c1ccc(OCC(=O)Nc3nccs3)cc1)O2 | 75.2% | -84.2% (active) | 92.5% | -24% (active) | 59.8% | 15.6% | 113% | 21.3%
27 | COc1cc(OC)cc(C2CC(=O)Nc3c2c(C)nn3-c2nc3ccccc3[nH]2)c1 (stereo not given) | 12.6% | 39.1% | 9.66% (active) | 24% | 7.95% (active) | 0.333% (active) | 69.1% | 30.5%
28 | O=c1c2cc(F)ccc2sc2c(Nc3cccnc3)nc3ccccc3c12 | 84.7% | 98.7% | 99.1% | 85.6% | 55.1% | 61.5% | 94.1% | 89.2%
29 | Cc1ccc(-c2cc(-c3ccccc3C)[nH]c(=O)c2C#N)s1 | 86.5% | 79.4% | 94.9% | 95.6% | 89% | 91.8% | 111% | 95.3%
30 | COC(=O)[C@]12CC[C@@H](C)[C@H](C)[C@@H]1C1=CC[C@@H]3[C@@]4(C)C(C=O)=C[C@@](C)(COC(C)=O)[C@@H]4[C@H](O)C[C@@]3(C)[C@]1(C)CC2 | -18.5% (active) | -19.8% (active) | -24.3% (active) | -59.4% (active) | -11.7% (active) | -76.8% (active) | -71% (active) | -27.5% (active)

Reference: PubChem BioAssay (NCI)
